Values joined by “and” are separate entries in the source; they are usually repeats but may differ in a detail not shown here. Equal values may be shown once. Unmarked numbers belong to inactive results. Records with an inconclusive call do not appear. Entries that show only a call come without a potency. Active and inactive are the calls of the source. Unless noted, the call rests on the fitted dose curve; in most records, active means well fitted curve in the direction sought with a large enough effect; inconclusive means small, poorly fitted or top-dose-only effect, or another doubt; inactive means no such curve, though single readings can be large; an effect the other way counts as inactive or inconclusive.
How the values were obtained:
[1] = system: Hek293T; assay: Primary qHTS to identify gynecologic anti-cancer compounds using libraries of approved drugs and bioactive compounds (AID 1345084); conditions: Gynecologic cancer cell panel viability, ATPlite luminescence, 48 h, control line for the selectivity index; series mostly up to 57.5 µM; further: nearly all actives have a fitted effect of over 55% in size; further: potency means the concentration at half of the fitted maximal effect
Procedure, shortened: (§1)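 Five-concentration response, 48 h; readout is ATP-driven luciferase luminescence.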

[2] = system: JEG-3; assay: as above; conditions: Gynecologic cancer cell panel viability, ATPlite luminescence, 48 h; series mostly up to 57.5 µM
Procedure, shortened: as §1

[3] = system: OV90; assay: as above; conditions: Gynecologic cancer cell panel viability, ATPlite luminescence, 48 h; series mostly up to 57.5 µM
Procedure, shortened: as §1

[4] = system: PA-1; assay: as above; conditions: Gynecologic cancer cell panel viability, ATPlite luminescence, 48 h; series mostly up to 57.5 µM
Procedure, shortened: as §1

[5] = system: SKOV3; assay: as above; conditions: Gynecologic cancer cell panel viability, ATPlite luminescence, 48 h; series mostly up to 57.5 µM
Procedure, shortened: as §1

[6] = system: Tov-21-G; assay: as above; conditions: Gynecologic cancer cell panel viability, ATPlite luminescence, 48 h; series mostly up to 57.5 µM
Procedure, shortened: as §1

[7] = system: Tov112D; assay: as above; conditions: Gynecologic cancer cell panel viability, ATPlite luminescence, 48 h; series mostly up to 57.5 µM
Procedure, shortened: as §1

[8] = Drug repurposing screens with cells derived from glioblastoma tumor samples (AID 1345199); conditions: GBM patient neurospheres viability, ATP luminescence, 48 h; further: nearly all actives have a fitted effect of over 40% in size
Procedure, shortened: (§2)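 Four patient lines of CD133+ GBM neurospheres were screened at several concentrations; hits were retested in those lines plus three slower-growing GBM lines, using 48-hour treatment and ATP-based viability.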

[9] = system: astro; assay: as above; conditions: viability, ATP luminescence, 48 h; series mostly up to 45.9 µM
Procedure, shortened: as §2

[10] = molecular target: Nuclear receptor subfamily 1 group I member 2 (Rattus norvegicus) (UniProt Q9R1A7); assay: qHTS assay for small molecule activators of the rat pregnane X receptor (rPXR) signaling pathway (AID 651751; call rule not given here); conditions: rPXR reporter cells, luciferase (One-Glo), 24 h
Chain of Nuclear receptor subfamily 1 group I member 2 (Rattus norvegicus) (Q9R1A7 whole entry, looked up): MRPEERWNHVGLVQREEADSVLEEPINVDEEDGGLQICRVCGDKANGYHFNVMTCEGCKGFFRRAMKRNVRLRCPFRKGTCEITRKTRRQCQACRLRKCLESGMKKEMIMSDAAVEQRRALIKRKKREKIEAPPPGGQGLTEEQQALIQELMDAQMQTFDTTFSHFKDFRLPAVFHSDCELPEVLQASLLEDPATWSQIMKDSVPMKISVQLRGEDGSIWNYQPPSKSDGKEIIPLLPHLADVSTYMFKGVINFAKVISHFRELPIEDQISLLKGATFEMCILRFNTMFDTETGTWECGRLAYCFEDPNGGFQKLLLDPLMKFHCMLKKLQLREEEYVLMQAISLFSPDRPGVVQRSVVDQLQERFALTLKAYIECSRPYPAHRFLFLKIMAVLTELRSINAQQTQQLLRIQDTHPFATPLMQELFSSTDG

[11] = qHTS assay for small molecule activators of the human pregnane X receptor (PXR) signaling pathway (AID 720659; call rule not given here)
[12] = at 20 µM (top of the series), tumour line C
[13] = at 21.2 µM (top of the series), tumour line B
[14] = at 21.3 µM (top of the series), tumour line A
[15] = at 45.9 µM (top of the series), tumour line B
[16] = at 45.9 µM (top of the series), tumour line D
[17] = at 46 µM (top of the series), tumour line A
[18] = at 46.1 µM (top of the series), tumour line C

| SMILES | outcome [1] | outcome [2] | Potency [3] | outcome [4] | outcome [5] | outcome [6] | outcome [7] | activity, negative = cell killing [8, 12] | activity, negative = cell killing [8, 13] | activity, negative = cell killing ([8]; at 21.2 µM (top of the series), tumour line D) | activity, negative = cell killing [8, 14] | outcome [9] | activity, negative = cell killing [8, 15] | activity, negative = cell killing [8, 16] | activity, negative = cell killing [8, 17] | activity, negative = cell killing [8, 18] | max response [10] | outcome [11] |
| --- | --- | --- | --- | --- | --- | --- | --- | --- | --- | --- | --- | --- | --- | --- | --- | --- | --- | --- |
| CO[C@@]1(NC(=O)C(C(=O)O)c2ccc(O)cc2)C(=O)N2C(C(=O)O)=C(CSc3nnnn3C)CO[C@@H]21 (stereo partly drawn) | inactive | inactive | inactive | inactive | inactive | inactive | inactive | -17.7% | -0.689% | -3.96% | -23.1% | inactive | – | – | – | – | – | – |
| COc1nccnc1NS(=O)(=O)c1ccc(N)cc1 | inactive | inactive | inactive | inactive | inactive | inactive | inactive | – | – | – | – | inactive | 0.463% | -17.5% | -24.3% | -3.06% | – | – |
| CC(O)CCCCn1c(=O)c2c(ncn2C)n(C)c1=O (stereo not drawn) | inactive | inactive | inactive | inactive | inactive | inactive | inactive | – | – | – | – | inactive | -11.9% | -16.4% | -31.9% | -1.44% | – | – |
| CN1C(C)(C)CCCC1(C)C | inactive | inactive | inactive | inactive | inactive | inactive | inactive | – | – | – | – | inactive | -6.99% | 3.96% | -29.4% | -8.74% | – | – |
| CCCCCCCC(=O)OCC(O)CO (stereo not drawn) | inactive | inactive | 3.55 µM (active) | inactive | inactive | inactive | inactive | – | – | – | – | inactive | -0.0604% | -12.6% | -23.4% | -3.44% | – | – |
| CC(=O)OCC(COC(C)=O)OC(C)=O | inactive | inactive | inactive | inactive | inactive | inactive | inactive | – | – | – | – | inactive | 7.15% | 15.4% | -13.4% | 1.43% | -2.17% and 2.63% | inactive |
| CC(=O)N(CC(O)CO)c1c(I)c(C(=O)NCC(O)CO)c(I)c(C(=O)NCC(O)CO)c1I (stereo not drawn) | inactive | inactive | inactive | inactive | inactive | inactive | inactive | – | – | – | – | inactive | -2.73% | -8.17% | -31.6% | -23.8% | – | – |
| O=c1[nH]c(=O)n([C@H]2C[C@H](O)[C@@H](CO)O2)cc1I | inactive | inactive | inactive | inactive | inactive | inactive | inactive | -27.4% | -17% | – | -18.1% | inactive | – | – | – | – | – | – |
| FC(F)(F)C(Cl)Br (stereo not drawn) | inactive | inactive | inactive | inactive | inactive | inactive | inactive | – | – | – | – | inactive | -5.12% | -3.03% | -22.4% | -0.139% | 3.38% | inactive |
| c1ccc2[nH]ccc2c1 | inactive | inactive | inactive | inactive | inactive | inactive | inactive | – | – | – | – | inactive | -8.88% | – | -21.8% | 0.178% | – | – |
| O=C1C(c2[nH]c3ccccc3c2O)=Nc2ccccc21 | inactive | inactive | inactive | inactive | inactive | inactive | inactive | – | – | – | – | inactive | -10% | -9.74% | -34.1% | -13.3% | 2.85% | inactive |
| O=C1CC[C@@H](C(=O)O)N1 | inactive | inactive | inactive | inactive | inactive | inactive | inactive | – | – | – | – | inactive | -10.6% | -16.2% | – | 1.94% | – | – |
| NCC1CCC(C(=O)Oc2ccc(CCC(=O)O)cc2)CC1 (stereo not drawn) | inactive | inactive | inactive | inactive | inactive | inactive | inactive | – | – | – | – | inactive | -0.713% | -15% | – | 8.61% | – | – |

— PubChem BioAssay (NCATS)
